# Assay outcomes as filed in PubChem BioAssay.
# Avidin bead fluor: green autofluorescence of compounds with avidin beads – biophysical, 488/530 nm, flow cytometry, artefact control, profiling panel; compound fluorescence 488/530 nm; hits give high values; fluorescence (KMESF) at 10 µM; actives 0.38% (n = 220,000); AID 1775, 2009; in the data active = fluorescence above about 47
# RGS4-Gao reg: modulators of RGS4 binding to Galphao, primary screen, biochemical, multiplexed bead flow cytometry; actives lie on both sides; AID 1415, 2008; Guanine nucleotide-binding protein G(o) subunit alpha (Homo sapiens), P09471; binding response (% of control), % at 10 µM; actives 0.33% (n = 220,000); in the data active = binding response below about 49% or above about 150%; inactive = in between;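 also: fluorescent Galphao activated with aluminum fluoride binding bead-coupled RGS4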
# Target sequence (P09471 whole entry, looked up): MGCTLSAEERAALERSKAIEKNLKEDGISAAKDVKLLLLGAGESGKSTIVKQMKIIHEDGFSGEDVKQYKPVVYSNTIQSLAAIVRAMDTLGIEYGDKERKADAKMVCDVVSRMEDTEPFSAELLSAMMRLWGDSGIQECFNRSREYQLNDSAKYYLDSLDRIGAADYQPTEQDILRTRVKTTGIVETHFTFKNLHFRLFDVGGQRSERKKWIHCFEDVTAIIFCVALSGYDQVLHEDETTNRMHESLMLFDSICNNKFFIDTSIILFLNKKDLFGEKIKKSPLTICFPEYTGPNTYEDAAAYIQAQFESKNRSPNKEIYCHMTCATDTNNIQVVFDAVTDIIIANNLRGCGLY
# RGS16-Gao HTS: modulators of RGS16 binding to Galphao, primary screen, biochemical, human proteins, multiplexed bead flow cytometry | Regulator of G-protein signaling 16 (Homo sapiens) + Guanine nucleotide-binding protein … | bead-based flow cytometry RGS16-Galphao binding, fluorescence; actives lie on both sides | binding response (% of control), % at 10 µM | actives 0.38% (n = 220,000) | AID 1441, 2008;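 also: Galphao activated by GDP with aluminum fluoride before binding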
# RGS7-Gao reg: RGS7-Galphao binding modulators, primary screen, biochemical, multiplexed bead flow cytometry. binding response (% of control), % at 10 µM. actives lie on both sides. Guanine nucleotide-binding protein G(o) subunit alpha (Homo sapiens), P09471. actives 0.35% (n = 220,000); in the data active = binding response below about 49% or above about 150%; inconclusive = no clear call, values can overlap the other calls; inactive = in between;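 also: fluorescent Galphao held in activated GDP-AlF4 state binding bead-coupled RGS7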
# RGS8-Gao reg: RGS8-Galphao binding modulators, primary screen, biochemical, multiplexed bead flow cytometry | Guanine nucleotide-binding protein G(o) subunit alpha (Homo sapiens), P09471 | actives lie on both sides | response (percent of control binding), % at 10 µM | actives 0.34% (n = 220,000); in the data active = response below about 60% or above about 140%; inactive = in between;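 also: Galphao activated as the GDP aluminium fluoride complex binding bead-coupled RGS8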
# GSH bead fluor: compound fluorescence on glutathione beads, profiling panel, artefact control, biophysical, 488/530 nm, flow cytometry; GSH beads flow cytometry, compound fluorescence 488/530 nm; hits give high values; actives 0.25% (n = 190,000); AID 1776, 2009; fluorescence (KMESF) at 10 µM; in the data active = fluorescence above about 89;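 also: glutathione beads carrying GST-tagged Bcl family fusion proteins plus one bare bead set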
# RGS4-Gao HTS: modulators of RGS–Galpha-o binding, primary screen, biochemical, multiplexed beads, flow cytometry, RGS4/7/8/16/19; AID 1504, 2009; multiplexed bead flow cytometry; shares compounds with RGS16-Gao HTS; RGS4–Galpha-o binding response, % at 10 µM; actives 99% (n = 1,600);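 also: fluorescently labeled Galpha-o bound to GDP with aluminium fluoride binding biotinylated RGS beads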
# Biotin-avidin: disruption of biotin probe capture by avidin, counter-screen for RGS protein interaction modulators, biochemical, flow cytometry, bead-based. shares compounds with RGS16-Gao HTS. streptavidin beads, fluorescein-biotin binding. inhibition, % at 10 µM. 1,700 tested, under 10 active. AID 1783, 2009;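 active = inhibition above 50%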;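 also: median green fluorescence of gated singlet beads compared with DMSO control wells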
# RGS8-Gao single: RGS8-Galphao binding modulators, confirmation, biochemical, multiplexed bead flow cytometry, single concentration | shares compounds with RGS16-Gao HTS | bead-based flow cytometry RGS8-Galphao binding, fluorescence; actives lie on both sides | binding response (% of control), % at 10 µM | actives 3% (n = 1,700); in the data active = binding response below about 72% or above about 130%; inactive = in between;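 also: Galphao activated as GDP AlF4 complex before binding bead RGS8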
# RGS7-Gao single: RGS7-Galphao binding modulators, confirmation, biochemical, multiplexed bead flow cytometry, single concentration; shares compounds with RGS16-Gao HTS; bead-based flow cytometry RGS7-Galphao binding; actives lie on both sides; response (percent of control binding), % at 10 µM; actives 7.8% (n = 1,700); AID 1837, 2009; in the data active = response below about 75% or above about 130%; inactive = in between;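 also: fluorescent Galphao activated with GDP and aluminum fluoride binding bead-coupled RGS7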
# RGS16-Gao single: modulators of RGS16-Galphao protein binding, confirmation, biochemical, single concentration, multiplexed bead flow cytometry; shares compounds with RGS16-Gao HTS; bead-based flow cytometry; actives lie on both sides; response (% of control binding), % at 10 µM; actives 4% (n = 1,700); AID 1838, 2009; in the data active = response below about 74% or above about 130%; inactive = in between;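 also: Galphao activated as the GDP aluminium fluoride complex binding bead-coupled RGS16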
# RGS4-Gao confirm: modulators of RGS4-Galphao protein binding, confirmation, biochemical, single concentration, multiplexed bead flow cytometry; shares compounds with RGS16-Gao HTS; actives lie on both sides; binding response (% of control), % at 10 µM; actives 4% (n = 1,700); AID 1840, 2009; in the data active = binding response below about 74% or above about 130%; inactive = in between
# RGS19-Gao single: regulators of RGS19-Galphao binding, confirmation, biochemical, single point, multiplexed bead flow cytometry | shares compounds with RGS16-Gao HTS | bead-based flow cytometry RGS19-Galphao binding; actives lie on both sides | response (percent of control binding), % at 10 µM | actives 5% (n = 1,700); in the data active = response below about 50% or above about 160%; inactive = in between
# Target sequence (P09471 whole entry, looked up): as above
# Target sequence (P49795 whole entry, looked up): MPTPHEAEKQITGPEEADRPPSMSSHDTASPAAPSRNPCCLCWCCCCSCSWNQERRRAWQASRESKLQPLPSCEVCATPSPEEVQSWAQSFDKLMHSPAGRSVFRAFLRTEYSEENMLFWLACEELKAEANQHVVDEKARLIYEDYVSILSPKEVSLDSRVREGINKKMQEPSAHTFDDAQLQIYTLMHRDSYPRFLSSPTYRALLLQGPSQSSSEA
# A number is an active result; 0 = inactive; ? = inconclusive; - = no result given; [ ] = another dose, or the depositor's remark. Shown are actives, neighbours in structure and some others; about 1.2% of the full set was active somewhere. Unless noted, no rule for the calls is given here.
SMILES,Avidin bead fluor,RGS4-Gao reg,RGS16-Gao HTS,RGS7-Gao reg,RGS8-Gao reg,GSH bead fluor,Biotin-avidin,RGS8-Gao single,RGS7-Gao single,RGS16-Gao single,RGS4-Gao confirm,RGS19-Gao single,others
Cc1nc2c(=O)oc3ccccc3c2n1-c1ccccc1,0,0,0,0,141[activator],0,-,-,-,-,-,-,RGS4-Gao HTS=128
CCCCOc1ccc(-c2nc(=S)[nH][nH]2)cc1,0,0,0,0,-,0,0,0,0,0,0,0,
CCOC(=O)/C=C/C(=O)N1CCN(C(=O)/C=C/C(=O)OCC)CC1,0,0,0,?,0,-,-,-,-,-,-,-,
COc1ccc(C)c2sc(NC(=O)C3=COCCO3)nc12,175,0,0,313[activator],0,0,-,-,-,-,-,-,RGS4-Gao HTS=132
CCOc1ccc(Br)cc1-c1noc(-c2cccs2)n1,0,21.3,0,12.0,8.4,0,0,0,0,0,0,0,
CCOc1ccc(NC(=O)CC2C(=O)N(c3ccccc3)C(=O)N2Cc2ccccn2)cc1 (centres undefined),0,0,0,0,144[activator],0,0,0,0,0,0,0,RGS4-Gao HTS=135
CC(C)(O)C1=NOC(c2ccccc2)C1 (centres undefined),200,0,0,337.9[activator],0,0,0,0,0,0,0,0,RGS4-Gao HTS=132.9
O=C(/C=C/c1ccc(Br)o1)OCc1ccccc1,-,-,-,-,-,0,0,0,0,0,0,0,
CN1C(=O)NC(c2cccc(O)c2)C(C(=O)c2cccs2)C1(O)C(F)(F)F (centres undefined),0,0,0,0,0,0,-,-,-,-,-,-,
Cc1ccccc1-c1ccc(=O)n(CC(=O)Nc2ccc(N3CCOCC3)cc2)n1,-,-,-,-,-,0,0,0,0,0,0,0,
COCC(=O)N(Cc1nc2sc(C)c(C)c2c(=O)[nH]1)C1CCCCC1,0,0,0,?,0,-,-,-,-,-,-,-,
Cc1cc(C)cc(SCc2noc(C(=O)NCc3ccccc3)c2C(=O)NCc2ccccc2)c1,0,0,0,?,0,-,-,-,-,-,-,-,
Cn1c2c(c(=O)n(C)c1=O)CN(Cc1ccc3c(c1)OCO3)CN2,0,0,222[activator],0,0,0,0,0,0,0,0,0,RGS4-Gao HTS=104
CCc1[nH]nc(C(=O)N2CCCC(CCC(=O)N3CCN(c4ccccn4)CC3)C2)c1C (centres undefined),0,0,0,0,0,0,-,-,-,-,-,-,
CCOc1ccc(NC(=O)N(CCC(C)C)C2CCN(C(C)=O)CC2)cc1,0,0,0,0,153[activator],0,0,0,0,0,0,0,RGS4-Gao HTS=127
CC(=O)CC(C)(C)NC(C)=S,0,0,0,?,0,-,-,-,-,-,-,-,
Cc1ccccc1-n1c(SCC(=O)c2c(N)n(C)c(=O)n(C)c2=O)nc2sc3c(c2c1=O)CCCC3,0,0,22,0,0,0,0,0,0,0,0,0,RGS4-Gao HTS=88
Cc1ccc(C(C(=O)NC2CCCC2)N(Cc2cccnc2)C(=O)c2snc(C(N)=O)c2N)o1 (centres undefined),0,0,0,0,0,0,-,-,-,-,-,-,
CCC12CN3CCN(CC(C3)/C1=N\NC(=O)c1ccc(Cl)cc1)C2,0,0,0,0,0,0,-,-,-,-,-,-,
O/N=C/c1cccnc1Sc1ccccc1,0,152[activator],180[activator],157[activator],162[activator],0,0,0,0,0,0,0,
CCOC(=O)CC(=O)CSCC(=O)Nc1ccc(C)cc1,0,47,0,43,57,0,0,0,0,0,0,0,
O=C(O)/C=C/C(=O)Nc1ccc(-c2ccccc2)cc1,0,0,0,?,0,0,-,-,-,-,-,-,
Cc1cc(C)c(C(=O)CN2C(=O)NC3(CCCCCC3)C2=O)cc1C,0,0,0,0,0,0,-,-,-,-,-,-,
CC(C)(C)n1ncc2c(=O)n(CC(=O)NCc3ccccc3)cnc21,0,0,0,0,0,0,-,-,-,-,-,-,
Cc1cccc(N2CN(Cc3cccnc3)CNC2=S)c1,0,0,0,0,0,0,-,-,-,-,-,-,
SMILES,Avidin bead fluor,RGS4-Gao reg,RGS16-Gao HTS,RGS7-Gao reg,RGS8-Gao reg,GSH bead fluor,Biotin-avidin,RGS8-Gao single,RGS7-Gao single,RGS16-Gao single,RGS4-Gao confirm,RGS19-Gao single,others
COc1cc(NC(=O)SC2=NCCS2)cc(OC)c1,0,40.7,0,?,0,-,0,0,0,0,0,0,
Cc1[nH]cnc1CSCc1ccc(Cl)cc1,0,0,192[activator],0,147[activator],0,0,0,0,0,0,0,RGS4-Gao HTS=134
O=C(NCc1ccco1)c1ccc(S(=O)(=O)N2CCCc3ccccc32)cc1,0,0,-44,0,0,0,-,-,-,-,-,-,RGS4-Gao HTS=80
O=[N+]([O-])c1cc2c(cc1/C=N/n1c(-c3ccccn3)n[nH]c1=S)OCO2,0,0,-3.6,0,0,0,0,0,0,0,0,0,RGS4-Gao HTS=86
O=C(COc1ccc(S(=O)(=O)Nc2ccccc2)cc1)N1CCOCC1,0,0,0,0,0,0,-,-,-,-,-,-,
CCC(C)C(=O)Nc1cccc(SC)c1 (centres undefined),0,0,0,0,0,0,-,-,-,-,-,-,
O=C(Cc1ccccc1)N/N=C/c1cccs1,0,0,0,0,0,0,-,-,-,-,-,-,
CCN(CCNC(=O)CN(C)S(=O)(=O)c1cccc2nsnc12)c1ccccc1,0,0,0,0,0,0,-,-,-,-,-,-,
